The values below come from the supplement of paper PMC3484114.

± gives the standard deviation.

The test concerns OVCAR-3-derived ovarian cancer stem-like cells (spheroids). The test can be described thus: cell growth relative to untreated control; higher = more growth (less inhibition). To be noted: 2.29 µM; 96 h. The method in brief:
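Stem-like cells derived from OVCAR-3 spheroids were dissociated with trypsin and seeded at 50,000 cells/mL in stem cell medium in ultra-low attachment 96-well plates, then preincubated for 24 h. Each compound was added at 2.29 uM to 4 replicate wells and left for 96 h at 37°C, 5% CO2. Viability came from TOX8 resazurin fluorescence (ex 560/em 590 nm) read after 4 h. Percent growth was expressed relative to untreated wells, after blank subtraction and removal of outliers by the Grubbs test.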
Compound `Nc1nncs1` had a cell growth of 98.4 ± 22%.

For `CC(=O)NCCCCCCNC(C)=O`, the cell growth turned out to be 119 ± 7.8%.

Compound `CCCC[S+]([O-])CC(CO)NC(=O)/C=C\c1c(C)[nH]c(=O)[nH]c1=O` (stereo not given) registered a cell growth of 105 ± 28%.

On to `CSCC(CO)NC(=O)/C=C/c1c(C)[nH]c(=O)[nH]c1=O` (stereo not given), for which the cell growth turned out to be 82.8 ± 9.5%.

The compound `COc1cc(NS(C)(=O)=O)ccc1Nc1c2ccccc2nc2ccccc12` had a cell growth of 41.4 ± 12%.

In the case of `C1CN(c2nnc(N3CCC3)nn2)C1`, the cell growth came to 104 ± 18%.

Turning to `COC(=O)Nc1nc2ccc(Br)cc2[nH]1`, the cell growth worked out at 107 ± 23%.

For `CCOC(=O)C(C)NC(=O)N(C)C12CC3CC(CC(C3)C1)C2` (stereo not given), the cell growth stood at 8 ± 3.5%.

For the compound `N#CC(c1ccccc1)N(CCCCCCN(C(=O)c1ccccc1)C(C#N)c1ccccc1)C(=O)c1ccccc1` (stereo not given), the cell growth was found to be 122 ± 23%.

Consider `O=C1CCC(c2ccccc2)=NN1c1nc2ccccc2s1`, for which the cell growth turned out to be 39.3 ± 10%.

Turning to `O=C1Cc2c(-c3ccccc3)cc(-c3cccc(Cl)c3)nc2-c2ccccc2N1`, the cell growth came to 99.6 ± 21%.

With `O=C(CC(=O)c1ccccc1NC1=Cc2ccccc2C(=O)C1=O)C(=O)NC1=C(Cl)C(=O)c2ccccc2C1=O`, the cell growth amounted to 33.3 ± 13%.

Take `Oc1ccc2ccccc2c1N=Nc1cccc2ccccc12`: the cell growth was 82.9 ± 12%.

Take `CSC1SC[C@H]2C(=O)N(C)[C@@H](C(C)C)C(=O)OC[C@@H](NC(=O)c3cnc4ccccc4n3)C(=O)N[C@@H](C)C(=O)N(C)[C@@H]1C(=O)N(C)[C@@H](C(C)C)C(=O)OC[C@@H](NC(=O)c1cnc3ccccc3n1)C(=O)N[C@@H](C)C(=O)N2C` (stereo not given in full): the cell growth is 19.7 ± 3.8%.

Take `c1ccc(-c2cccc(-c3ccccn3)n2)nc1`: the cell growth was determined as 79.9 ± 17%.

The compound `COC1CN(C)C(=Nc2cccc3ccccc23)S1` (stereo not given) registered a cell growth of 130 ± 21%.

The compound `CCc1cccc(C(C)C)c1NC(=O)/C(=N\NC(N)=O)C(C(=O)OC)c1cnc2ccccc2n1` (stereo not given) came in with a cell growth of 71.4 ± 14%.

`COc1cc(NC(C)CCCN)c2ncccc2c1` (stereo not given): the cell growth turned out to be 56.5 ± 7%.

`Cc1cc(N)c2ccccc2[n+]1CCCCCCCCCC[n+]1c(C)cc(N)c2ccccc21` came in with a cell growth of 41.9 ± 7.2%.

As to `N[C@@H](CSC(c1ccccc1)(c1ccccc1)c1ccccc1)C(=O)O`, the cell growth worked out at 34.8 ± 6.7%.
